# From PubChem BioAssay AID1671194 (National Center for Advancing Translational Sciences (NCATS), 2021)
# Among all 140,000 compounds or so, about 240 (0.17%) were called active. Roughly 9% stayed inconclusive and do not appear here. Shown is part of a subset that was picked to be rich in actives. A number with no mark means an inactive call. Calls follow the shape of the dose curve; as a rule, active = well fitted inhibition curve with a large enough effect; inconclusive = small, poorly fitted or top-dose-only effect; inactive = no such curve, though single readings can be large or run the other way.
# Test: Primary qHTS assay for inhibitors of alpha-synuclein gene (SNCA) expression; also: nearly all actives have a fitted effect of over 45% in size;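 as to activity change, negative = inhibition: plate controls were DMSO cells for no effect and cell-free wells for full effect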
# Details: HEK-293 SNCA-luciferase knock-in, luminescence, 24 h; series mostly up to 57.2 µM; activity change, negative = inhibition: at the top concentration
# Potency is read from the fitted curve at half-maximal effect.
Compound,"activity change, negative = inhibition",Potency
O=C(NC1CCCCC1)[C@H]1O[C@H](CCN2CCNCC2)CC[C@@H]1O,9.12% [at 87.6 µM],–
CC(=O)Nc1cccc(-c2cn(C)c(=O)n3cc(COc4ccnn4C)nc23)c1,6.13% [at 87.6 µM],–
CC[C@H]1CN(C(=O)Nc2cccc(C(F)(F)F)c2)CC[C@H]1CC(=O)NCCSC,-20% [at 87.6 µM],–
Fc1ccc(-c2ccnc3nc(C4CCC4)nn23)cc1,12.1%,–
O=C1Nc2ccccc2C2(CCN(S(=O)(=O)c3cccc(C(F)(F)F)c3)C2)O1 (stereo not drawn),-6.5%,–
CC(C)(C)c1csc(NC(=O)c2ccc3c(c2)OCCN(C2CCC2)C3)n1,-24.7% [at 87.6 µM],–
CCCCn1c(=O)c(C(=O)NCCSC)nc2cccnc21,3.61% [at 87.6 µM],–
O=C(C1CCCN(Cc2cccc(-c3ccc(F)cc3F)c2)C1)N1CCN(Cc2ccccc2)CC1 (stereo not drawn),-16.7%,–
Cc1nn2c(c1-c1ccccc1-c1ccccc1)N(CC1CC1)CCC2,–,2.51 µM (active)
C[C@H](C(=O)N1Cc2ccccc2CC2(CCN(Cc3ccncc3)CC2)C1)c1ccccc1,12.6%,–
O=C(c1ccccc1Cl)N1CCCN(c2cc(-c3ccc(F)cc3)[nH]n2)CC1,-1.66%,–
COCC(=O)N1CCCC(C(=O)N2CCC3(CC2)CC(=O)Nc2ccccc2O3)C1 (stereo not drawn),-9.94%,–
CCOc1ccc(NC(=O)CSc2c3c(nc4ccccc24)CCCC3)cc1,–,28.2 µM (active)
CC[C@H]1CN(C(=O)c2ccc(F)cc2)CC[C@H]1CC(=O)N[C@@H](CO)CC(C)C,2.09% [at 87.6 µM],–
Cc1nn2c(c1-c1ccccc1-c1ccccc1)N(C(=O)CN1CCOCC1)CCC2,-12% [at 87.6 µM],–
Cc1noc([C@@H]2CN(CCCc3ccccc3)C[C@H]2CO)n1,17%,–
Cn1nc(C2CC2)cc1NC(=O)c1ccc(C(F)(F)F)cc1,124% [at 87.6 µM],–
C=CCn1nc(C(=O)N2CCOCC2)c2c1CCC(NCC1(c3ccccc3)CCCCC1)C2 (stereo not drawn),5.82%,–
c1cc(-c2nc3ccncc3[nH]2)ccn1,-8.24% [at 87.6 µM],–
O=C(O)COc1ccc(-c2nccc3c2C(=O)N(Cc2ccccc2)CC(COc2cccc(C(F)(F)F)c2)O3)cc1 (stereo not drawn),0.232%,–
N[C@@H]1CCN(Cc2cccc(Oc3ccc(F)cc3)c2)C[C@H]1O,16.8%,–
O=C(c1cccs1)N1CCCCCC1CN1CCCC1 (stereo not drawn),1.11%,–
O=C(c1nc2cccnc2n(Cc2ccccc2)c1=O)N1CCN([S+](=O)([O-])c2ccccc2)CC1,-16.6%,–
CCS(=O)(=O)NCC1(COc2ccc(C(F)(F)F)cn2)C[C@@H](O)[C@@H](O)C1 (stereo partly drawn),4.56% [at 87.6 µM],–
Cc1ccc(CNC(=O)CSc2c3c(nc4cc(Cl)ccc24)CCCC3)cc1,13.9%,–
Cc1ccccc1NC(=O)c1cc2cn(C(C)C)cc2s1,2.8%,–
COCCNC(=O)c1nc2sccn2c1-c1cccc(OC)c1,20.3%,–

Compound,"activity change, negative = inhibition",Potency
CC(C)=CCC1(CO)CCCN(Cc2ccccc2OCCO)C1 (stereo not drawn),-6.74%,–
CCOc1cc(C)c(CN2C[C@@H](CN(C)C)C[C@H](CO)C2)cc1C(C)C,-24.3%,–
Cc1ccc(CN2CCC(Oc3cnc4c(ccn4CCN[S+](C)(=O)[O-])c3)CC2)c(F)c1,-5.54%,–
O=C(NCC1CC1)c1ccc2nnc(Cc3ccc(Cl)cc3)n2c1,-11.1%,–
O=C([C@@H]1C[C@H](c2ccc(F)cc2)N([S+](=O)([O-])C2CC2)C1)N1CCN(c2ccccn2)CC1,54.6%,–
CCc1nc2c(c(-c3ccc(O)cc3)n1)CCN(Cc1cccc(OC)c1)CC2,7.49%,–
O=C1NC2(CCCN([S+](=O)([O-])c3ccccc3)C2)COc2ccccc21 (stereo not drawn),-3.78%,–
CCCNC(=O)C1CCC(Cn2c(=O)c3sccc3n(Cc3ccccc3F)c2=O)CC1 (stereo not drawn),-3.61%,–
COc1ccc(OC)c(CN2CCC3(CC2)COCCN3C(=O)OCc2ccccc2)c1,-4.88%,–
COc1ccc(-c2ccc3c(n2)CN(CCOc2ccccc2)C(=O)CO3)cc1F,-7.82% [at 87.6 µM],–
COc1cccc(-c2ccc(C(=O)N3CCC(C(=O)NCc4cccs4)CC3)cc2)c1,118%,–
CCOc1ccc(NC(=O)CSc2ncnc3c2sc2ccccc23)cc1,15.5%,–
COc1ccc(CC2CCOC3(CCN(C(=O)NCC(C)C)CC3)C2)cc1 (stereo not drawn),-8.11%,–
CCN(CC)C(=O)CSc1nc2ccsc2c(=O)n1Cc1ccccc1Cl,-0.0876%,–
O=C(c1cccs1)N1CC[C@H](c2nnc(Cc3c[nH]c4ccccc34)o2)C1,-17.1% [at 87.6 µM],–
COCCCn1c(C)cnc1CC1CCN(C(=O)CC2CCCCC2)CC1,-4.37%,–
COc1cccc(-c2ccnc3nc(Cc4cc(F)cc(F)c4)nn23)c1,9.66%,–
COc1cccc(C(=O)N2CCCC(C(=O)N3CCC(c4nc5ccncc5[nH]4)C3)C2)c1 (stereo not drawn),-0.429%,–
CNC(=O)[C@H]1C[C@H](Oc2ccccc2)CN1C(=O)CCn1nc(C)cc1C,33.4%,–
Cn1ncc2c(C(=O)NCc3cccs3)cc(-c3ccc(Cl)nc3)nc21,-4.22%,–
O=C(COc1ccc(F)cc1)NC1CCc2n[nH]c(=O)n2CC1 (stereo not drawn),-1.66%,–
O=C1CCN(S(=O)(=O)c2ccc3c(c2)CCC3)CCCC(c2nc(-c3cnccn3)no2)CCN1 (stereo not drawn),11.3%,–
O=S(=O)(c1ccccc1)N1CCC(F)(c2nc(Cc3ccccc3)no2)CC1,-21.3%,–
CCn1cc2nc(SCc3ccccc3Cl)n(CCc3ccccc3)c(=O)c2n1,–,14.1 µM (active)
O=C(NCc1cccc(F)c1)c1cccnc1N1CC2CC(C1)[C@H]1CCCC(=O)N1C2 (stereo partly drawn),14.2%,–
Cc1nn2c(c1-c1ccccc1N1CCCC1)N(C(=O)c1ccc(Oc3ccccc3)cc1)CCC2,16.9%,–
